Compound activity from PubChem.
Compounds with a hit are over-represented: about 1.8% of the library has one in this group of screens.
LYPLA2 counter: LYPLA2 (human) inhibition in PME1 counter-screen; 320,000 tested, 0.38% active; O95372; recombinant LYPLA2, FP-Rh probe fluorescence polarization; inhibition, % at 5.9 µM;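 active = inhibition above the screen-wide mean plus 3 SD, limit set per campaign, cut at about 26% in these data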
Target sequence (O95372 whole entry, looked up): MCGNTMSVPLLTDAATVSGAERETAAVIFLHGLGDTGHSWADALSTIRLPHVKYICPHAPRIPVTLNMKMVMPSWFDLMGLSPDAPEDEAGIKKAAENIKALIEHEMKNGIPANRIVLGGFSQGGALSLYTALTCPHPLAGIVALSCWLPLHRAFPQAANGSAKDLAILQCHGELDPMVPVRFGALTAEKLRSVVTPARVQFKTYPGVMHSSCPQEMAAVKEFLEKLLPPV
GSTO1 inh: counter-screen for RBBP9 inhibitors: inhibitors of human GSTO1 | 300,000 tested, 1.1% active | recombinant GSTO1, activity-based probe fluorescence polarization | P78417 | inhibition, % at 5.96 µM;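 active = inhibition above the campaign mean inhibition plus 3 SD, cut at about 35% in these data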
PME-1 primary: PME-1 (human) inhibition. 320,000 tested, 0.53% active. AID 2130. inhibition, % at 5.9 µM. recombinant PME-1, FP-Rh probe fluorescence polarization;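 active = inhibition above the campaign mean of all compounds plus 3 SD, cut at about 26% in these data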;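 note: competitive labeling of PME-1 active site by serine hydrolase directed probe; inhibitors block probe labeling so polarization falls and inhibition rises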
Target sequence (Q9Y570 whole entry, looked up): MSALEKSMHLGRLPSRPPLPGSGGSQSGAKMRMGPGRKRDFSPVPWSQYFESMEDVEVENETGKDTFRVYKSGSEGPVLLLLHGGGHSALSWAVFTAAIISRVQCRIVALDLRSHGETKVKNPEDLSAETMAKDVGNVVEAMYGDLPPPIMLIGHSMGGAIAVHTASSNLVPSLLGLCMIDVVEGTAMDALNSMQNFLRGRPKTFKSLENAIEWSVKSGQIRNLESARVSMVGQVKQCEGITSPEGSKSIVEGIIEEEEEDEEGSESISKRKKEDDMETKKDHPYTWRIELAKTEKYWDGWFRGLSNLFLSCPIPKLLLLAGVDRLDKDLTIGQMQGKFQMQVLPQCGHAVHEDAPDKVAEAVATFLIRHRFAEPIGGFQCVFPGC
Fam108B inh: Fam108B inhibition, counter-screen for RBBP9 inhibitors; recombinant Fam108B, FP-Rh probe fluorescence polarization; AID 1947; 300,000 tested, 0.33% active; inhibition, % at 9.51 µM;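 active = inhibition above the screen mean inhibition plus 3 SD, computed separately per campaign, cut at about 18% in these data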;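 note: inhibitors lower polarization as less probe binds the enzyme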
LYPLA1 counter: blocks human lysophospholipase 1, a PME1 counter-screen; inhibition, % at 5.9 µM; O75608; AID 2174; 320,000 tested, 0.16% active; recombinant LYPLA1, FP-Rh probe fluorescence polarization;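 active = inhibition above the mean of all tested compounds plus 3 SD, set per campaign, cut at about 14% in these data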;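 note: inhibitors block serine hydrolase probe labeling of LYPLA1 so polarization falls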
PAD4 inh: inhibitors of human PAD4. recombinant PAD4, RCA probe fluorescence polarization. 330,000 tested, 0.41% active. inhibition, % at 6.36 µM. Q9UM07;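 active = percent inhibition above a cutoff equal to the mean of all tested compounds plus 3 SD, cut at about 15% in these data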
Fam108b confirm: confirmation of mouse Fam108b serine hydrolase inhibitors; shares compounds with Fam108B inh; recombinant Fam108b, FP-Rh probe fluorescence polarization; inhibition, % at 9.51 µM; 930 tested, 44% active; AID 1978;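 active = inhibition above a limit from the primary screen, the mean over all compounds plus 3 SD, cut at about 19% in these data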;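 note: inhibitors free the probe so polarization falls as inhibition rises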
Fam108b inh: inhibits mouse Fam108b in gel-based ABPP; shares compounds with Fam108B inh; recombinant Fam108b, fluorophosphonate probe; inhibition, % at 20 µM; 260 tested, 44% active; AID 588649; in the data active = inhibition above about 40%
GSTO1 inh conf: confirmation of human GSTO1 inhibitors; 2,400 tested, 54% active; recombinant GSTO1, probe fluorescence polarization; shares compounds with GSTO1 inh; inhibition, % at 5.96 µM;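 active = inhibition above the primary screen's cutoff, its mean inhibition plus 3 SD, cut at about 35% in these data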;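 note: loss of polarization as inhibitors block binding of rhodamine sulfonate ester activity probe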
LYPLA1 conf: counter-screen for PME1 inhibitors: confirmation of human LYPLA1 inhibitors | shares compounds with LYPLA1 counter | recombinant LYPLA1, FP-Rh probe fluorescence polarization | inhibition, % at 5.9 µM | 480 tested, 69% active | AID 2233;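 active = mean inhibition across replicates above the hit cutoff set in the primary screen, cut at about 15% in these data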;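 note: loss of FP-Rh probe labeling of LYPLA1 seen as lower polarization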
LYPLA2 conf: LYPLA2 (human) inhibition, confirmation counter-screen | shares compounds with LYPLA2 counter | recombinant LYPLA2, FP-Rh probe fluorescence polarization | inhibition, % at 5.9 µM | 1,100 tested, 72% active | AID 2232;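 active = mean inhibition across replicates above the hit cutoff set in the primary screen, cut at about 26% in these data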;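 note: blocked labeling of the enzyme by serine hydrolase FP-Rh probe lowers polarization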
PAD4 FP conf: confirmation of human PAD4 inhibitors; shares compounds with PAD4 inh; recombinant PAD4, RCA probe fluorescence polarization; inhibition, % at 6.36 µM; 1,200 tested, 28% active;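 active = mean inhibition across replicates above the hit cutoff set by the earlier primary screen, cut at about 15% in these data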;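 note: inhibitors block active-site labeling by the probe so polarization falls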
Large screens that a line does not name were inactive (follow-up assays come after a bar, where shown).

Cc1cc(=O)oc2c(C)c(OCC(=O)N3CCC(C(=O)O)(c4ccccc4)CC3)ccc12	none
CCN1C(=O)N(CC)C(=O)C2(Cc3ccccc3N3CCN(c4ccccc4)CC32)C1=O (configuration not stated)	none
COc1ccc(-c2nn(CCC#N)cc2C(=O)NCc2ccccc2)cc1OC	none
Cc1nc2cc(C(F)(F)F)ccc2n1C1CCN(Cc2nnnn2Cc2cccs2)CC1	LYPLA2 counter 27 | LYPLA2 conf inactive
C/C(CC(c1ccccc1)c1c(O)c2ccccc2oc1=O)=N\Nc1ccc([N+](=O)[O-])cc1[N+](=O)[O-] (configuration not stated)	GSTO1 inh 37.3
COc1ccc(OC)c(N2C(=O)NC(=O)/C(=C/c3ccc([N+](=O)[O-])s3)C2=O)c1	Fam108B inh 46.2 | Fam108b confirm inactive
O=P(CCl)(Nc1ccccc1)C(Cl)(Cl)Cl (configuration not stated)	PME-1 primary 29.9
NC(=O)CN1CC(c2ccccc2)CC1=O (configuration not stated)	none
COCCCNC(=O)c1c(NC(=O)c2ccco2)n(Cc2ccccc2)c2nc3ccccc3nc12	none
O=C(O)CN1C(=O)CN=C(c2ccccn2)c2cc(Cl)ccc21	none
Cc1ccccc1NC1(C#N)CCCCC1	none
O=c1[nH]c(O)c(/C=C2/C=CC(c3cc(Cl)ccc3Cl)=N2)c(=O)[nH]1	Fam108B inh 27.1 | Fam108b confirm 20.1
Cc1cccc(NP(=O)(Oc2ccccc2)Oc2ccccc2)c1C	none
CNc1ccc2nc3ccccc3[n+](C)c2c1	LYPLA2 counter 117.2, GSTO1 inh 101.5, PME-1 primary 115.6, Fam108B inh 101.6, LYPLA1 counter 102.5, PAD4 inh 108.4 | Fam108b confirm 67.2 | Fam108b inh inactive | GSTO1 inh conf 62.1 | LYPLA1 conf 83.0 | LYPLA2 conf 94.2 | PAD4 FP conf 92.2
COc1ccc(OC)c(N2C(=O)/C(=C/c3ccco3)C(=O)NC2=S)c1	LYPLA2 counter 30.4, PME-1 primary 38.6, Fam108B inh 81.5 | Fam108b confirm inactive | LYPLA2 conf inactive
NC(N)=N/N=C/c1ccc(N(c2ccccc2)c2ccccc2)cc1	Fam108B inh 19.1 | Fam108b confirm 18.9
CN(C)c1ccc(/C=C/C=C/c2sc3ccccc3[n+]2C)cc1	none
CC(C)COC(=O)c1ccccc1C(=O)OCC(C)C	none
CCn1nc(-c2ccccc2)nc2c(=O)n(C)c(=O)nc1-2	LYPLA2 counter 96.1, GSTO1 inh 90.3, PME-1 primary 41.7, Fam108B inh 64.7, LYPLA1 counter 89.2, PAD4 inh 68.2 | Fam108b confirm 85.6 | Fam108b inh inactive | GSTO1 inh conf 92.3 | PAD4 FP conf inactive
O=c1c2ccccc2nc(-c2ccccc2)n1-c1ccccc1	none
C[n+]1c2ccccc2nc2ccc(NCCO)cc21	LYPLA2 counter 62.9, GSTO1 inh 68.8, PME-1 primary 71.0, Fam108B inh 72.2, LYPLA1 counter 69.8, PAD4 inh 84.4 | Fam108b confirm 41.9 | Fam108b inh inactive | GSTO1 inh conf 45.6 | LYPLA1 conf 62.9 | LYPLA2 conf 48.4
O=C1C(=O)c2cccc3cccc1c23	GSTO1 inh 37.6
O=C(NC(=O)c1c(F)cccc1F)Nc1cc(Cl)c(F)c(Cl)c1F	none
Cc1sc2ncnc(N3CCC(C(=O)Nc4ccc(C#N)c(Cl)c4)CC3)c2c1C	none
CC(=O)c1ccc2c(c1)C1C(Cl)C(Sc3ccccc3[N+](=O)[O-])CC1C(c1ccccc1)N2 (configuration not stated)	PME-1 primary 70.1, Fam108B inh 37.8 | Fam108b confirm inactive
CC(=O)c1ccc2c(c1)C1C(Cl)C(Sc3ccccc3[N+](=O)[O-])CC1C(c1ccccc1[N+](=O)[O-])N2 (configuration not stated)	PME-1 primary 85.8
O=C(COc1ccccc1F)N1CCN(CCN2C(=O)c3cccc4cccc(c34)C2=O)CC1	LYPLA2 counter 38 | LYPLA2 conf 35
C/C(=N\NC(=O)c1ccccc1O)c1c(O)n(Cc2ccccc2)c(=O)[nH]c1=O	Fam108B inh 21.1 | Fam108b confirm 81.6 | Fam108b inh inactive
COc1ccc(-n2c(/C=C/c3ccc(O)c(O)c3)nc3ccccc3c2=O)cc1	PME-1 primary 34.4
CN1CC(C(=O)c2cccc(C(F)(F)F)c2)C(c2ccc(Cl)cc2)C1 (configuration not stated)	Fam108B inh 20.3 | Fam108b confirm inactive
N/C(=N\N=C\c1ccc(O)cc1O)N[N+](=O)[O-]	none
O=C(CCNC(=O)N1C[C@H]2C[C@@H](C1)c1cccc(=O)n1C2)Nc1ccc(F)cc1	none
CCN(CC)c1ccc(N=Cc2c(O)n(-c3cc(OC)ccc3OC)c(=O)[nH]c2=O)cc1	PAD4 inh 18 | PAD4 FP conf inactive
CCCNc1nc(OC)nc(N2CC3CC(C2)c2cccc(=O)n2C3)n1 (configuration not stated)	none
C/C(=N\NC(=O)c1ccccc1O)c1c(O)n(C2CCCCC2)c(=O)[nH]c1=O	Fam108B inh 19.4 | Fam108b confirm 21.0
CCCCn1c(NS(=O)(=O)c2ccc(C)cc2)c(C(=O)OCC)c2nc3ccccc3nc21	GSTO1 inh 82, PAD4 inh 66 | PAD4 FP conf inactive
COC(=O)C1=C(c2ccc(F)cc2F)C[C@@H]2CC[C@H]1N2C(=O)NCCCOC(C)C	none (no result: GSTO1 inh, Fam108B inh)
O=C(O)CCC(=O)NCCC1=c2ccccc2=N/C1=C\c1c(O)n(Cc2ccc(F)cc2)c(=S)[nH]c1=O	none
Cc1cc2ccccc2c(=O)n1CC(=O)NCC(=O)N1CCC2(CC1)OCCO2	none
CN1CC=C2C(C#N)=C(N)C(C#N)(C#N)C(c3ccncc3)C2C1 (configuration not stated)	PAD4 inh 27 | PAD4 FP conf inactive
CC1Oc2cc3c(-c4c(O)cc(O)c5c(O)c6c(cc45)OC(C)C(C)C6=O)c(O)cc(O)c3c(O)c2C(=O)C1C (configuration not stated)	GSTO1 inh 72.5, PME-1 primary 27.8, Fam108B inh 40.6 | Fam108b confirm 37.2 | Fam108b inh inactive | GSTO1 inh conf 59.7
